The text below walks through data of the supplement of paper PMC6555819.

The subject of the test is LXRb homodimer (NR concentration 270 nM). Put plainly: PBM binding z-score (relative to random genomic background probes); higher = stronger binding; sequences stand for … in GC…GCGATTGACAGCGTAGAATGAAGG
The gist of the method:
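Ligand-free nuclear receptor dimers were applied to custom Agilent 4×180K protein-binding microarrays whose double-stranded probes carried direct-repeat seeds, single-nucleotide variants, half-site ablations and random human genomic background sequences in 34-nt variable regions. Incubation lasted 1 h. Binding z-scores were computed against the random background probes from regression-normalized fluorescence.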
The sequence ATGTCTAGGTAAAGTTCAGTGAAAGATCGATAGA showed a PBM binding z-score of 0.816.

TATTGTAGATCAACAGGAGGTTAAGAAAGATCGA: the PBM binding z-score was 0.546.

The sequence ATCGAGAGGTCGAGGTGAGTATAGAGAAAGGGAA registered a PBM binding z-score of -0.102.

Consider TCTTGTAGATTAACAGGAGGTTAAGAAAGATCGA, for which the PBM binding z-score is -0.0109.

Sequence CAAACTTGGTCACCGGAAGGTCAAAGTCCGCATG had a PBM binding z-score of 0.75.

Sequence TAGCCTAGGTCATGCGGGCCAGTATCGTGTCGGC yielded a PBM binding z-score of -0.226.

Regarding TCATATAGGTAAATGTGAAAGTCGAACGATATGA, the PBM binding z-score was -0.015.

In the case of TAGCCAAGGTCATGGGCCAGTATACCACGCGAAC, the PBM binding z-score amounted to 0.229.

The sequence ATTTCTAGGTAAAGTTCAGTGAAAGATCGATAGA had a PBM binding z-score of 1.27.

In the case of ACTAGGAGGCCAAGGGTCACTCAAGATTAGTCCG, the PBM binding z-score is 0.0149.

The sequence CCGACTGGGGCATAAGGATACCATAAGCCAGCCC came in with a PBM binding z-score of -1.53.

TCGACTAGGTTACCAATGGGGCATTCAGCTTTCT returned a PBM binding z-score of -0.537.

As to TCTTGTAGATCGGCAGGTTAAGAAAGCTGGCCAA, the PBM binding z-score was -0.432.

In turn, CAAACTAGGTCACGAAAGATCAAAGTCGAATGAC displayed a PBM binding z-score of 0.541.

As to TCTTGTAGATCAGCAGGTTAAGGAAGCTGGCCAA, the PBM binding z-score was -0.678.

As for GCGACTGGGGCATCAGCAGGTTACCAAAACTTAA, the PBM binding z-score is -0.676.

With CCTCGGAGGACAGAAGGTCAGAGCCGTCCGCTTT, the PBM binding z-score was -0.824.

ATTGAAAGGTCGACGAGGTGAGTATACACCGTTT gave a PBM binding z-score of 0.545.

Consider CCTATTGGGCCAAAGGTCATTGATTCCAATGCTC, for which the PBM binding z-score is 1.02.

The sequence AATACAGGGTCACTAGGCGAGAGTAGGTACGAAT displayed a PBM binding z-score of 1.26.

As for ACTAGTTGGTGAGCTGAGGTCACACACAATTCGG, the PBM binding z-score was 0.277.

As to TCATATAGGTAAAGGTGAAAGGCGAACGATATGA, the PBM binding z-score is 0.0383.
